From PubChem BioAssay (NCATS)
Results filed as inconclusive are left out. The source made the active and inactive calls. Calls follow the shape of the dose curve; as a rule, active = well fitted inhibition curve with a large enough effect; inconclusive = small, poorly fitted or top-dose-only effect; inactive = flat fitted curve, though single readings scatter.

What was measured:
Assay in all cases: qHTS profiling for inhibitors of Plasmodium falciparum proliferation (AID 504749); also: nearly all actives have a fitted effect of over 60% in size
Settings in all cases: P. falciparum in erythrocytes, SYBR Green DNA, 72 h; series mostly up to 28.7 µM
[1] = tested on: CP211
Summary of the method: (§1)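 Fluorescence of SYBR Green-bound parasite DNA, read at 485/535 nm, served as the growth measure. Infected erythrocytes were cultured with compound 72 h; artemisinin (0.29 uM) and DMSO wells defined the normalization range.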

[2] = tested on: CP215
Summary of the method: as §1

[3] = tested on: CP217
Summary of the method: as §1

[4] = tested on: CP237
Summary of the method: as §1

[5] = tested on: CP238
Summary of the method: as §1

[6] = tested on: CP247
Summary of the method: as §1

[7] = tested on: CP250
Summary of the method: as §1

[8] = tested on: CP252
Summary of the method: as §1

[9] = tested on: CP256
Summary of the method: as §1

[10] = tested on: CP260
Summary of the method: as §1

[11] = tested on: CP262
Summary of the method: as §1

[12] = tested on: CP265
Summary of the method: as §1

[13] = tested on: CP266
Summary of the method: as §1

[14] = tested on: CP268
Summary of the method: as §1

[15] = tested on: CP269
Summary of the method: as §1

[16] = tested on: CP286
Summary of the method: as §1

[17] = tested on: CP291
Summary of the method: as §1

[18] = tested on: CP297
Summary of the method: as §1

[19] = tested on: CP305
Summary of the method: as §1

[20] = tested on: CP315
Summary of the method: as §1

Measured: Potency

CC(C(=O)O)c1ccc2c(c1)Cc1cccnc1O2 (stereo not given)
inactive: all assays above

CC(=O)NS(=O)(=O)c1ccc(N)cc1
inactive: all assays above

O=C(O)CCC(=O)O
inactive: all assays above

CC(=O)OCC(COC(C)=O)OC(C)=O
inactive: all assays above

CC(C)C[C@@H](N)C(=O)O
inactive: all assays above

O[C@@H]1CO[C@H]2[C@@H]1OC[C@@H]2O
inactive: all assays above

CC(=O)Nc1cccc(O)c1
inactive: all assays above

COc1cc(O)cc(O)c1
inactive: all assays above

O=C(O)Cn1c(C(=O)Nc2nc(-c3ccccc3Cl)cs2)cc2ccccc21
inactive: all assays above

O=C(O)Cc1cn(-c2ccccc2)nc1-c1ccc(Cl)cc1
inactive: all assays above

NS(=O)(=O)c1cc(-c2nn[nH]n2)c(NCc2cccs2)cc1Cl
inactive: all assays above

Cc1cccc(C)c1NC(=O)CC12CCCN1CCC2
inactive: all assays above

CC(=O)Nc1ccc(C(=O)O)cc1
inactive: all assays above

CC(=O)NCc1c(I)c(NC(C)=O)c(I)c(C(=O)O)c1I
inactive: all assays above

C[C@@H]1CCC[C@H](C)N1
inactive: all assays above

CCS(=O)(=O)CCn1c([N+](=O)[O-])cnc1C
inactive: all assays above

CCCCOC(=O)c1ccc(N)cc1
inactive: all assays above

CC1CC(OC(=O)c2ccccc2O)CC(C)(C)C1 (stereo not given)
inactive: all assays above

Cc1ccc(S(=O)(=O)NC(=O)NC2CCCCC2)cc1
inactive: all assays above

Cc1cc(=O)[nH]c(=S)[nH]1
inactive: all assays above

CC(C)CCOC(=O)c1ccc(N(C)C)cc1
inactive: all assays above

NC(=O)CC[C@@H](N)C(=O)O
inactive: all assays above

NC(N)=NS(=O)(=O)c1ccc(N)cc1
inactive: all assays above

NS(=O)(=O)c1cc2c(cc1C(F)(F)F)NCNS2(=O)=O
inactive: all assays above

O=C(O)c1ccc(OCCCOc2ccc(C(=O)O)cc2)cc1
inactive: all assays above

O=C(O)COC(=O)Cc1ccccc1Nc1c(Cl)cccc1Cl
inactive: all assays above

O=C1c2cccc(O)c2C(=O)c2c(O)cccc21
inactive: all assays above

CN1CCN(C(=O)C2CCCCC2)CC1
inactive: all assays above

CCCCCCCCCCCCCCCCCCO
inactive: all assays above
